Screening results from PubChem.
TDP1 cell noCPT – qHTS for Inhibitors of human tyrosyl-DNA phosphodiesterase 1 (TDP1): qHTS in cells in absence of CPT. DT40 Tdp1-/- hTDP1 cells, no CPT, ATP luminescence, 48 h. Potency, µM (series often up to 46.2 µM), for the others: top-dose activity change, negative = growth inhibition, usual class: inhibitors. 420,000 compounds, 15% hits. AID 686978, 2013; also: potency is read from the fitted curve at half-maximal effect; nearly all actives have a fitted effect of over 55% in size
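Chicken DT40 Tdp1-/- cells stably complemented with human TDP1 were seeded at 400 cells/well with DMSO in place of 20 nM camptothecin. After compound pinning, cells grew at least 48 hr at 37 °C; viability read by CellTiter-Glo luminescence.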
LDHA block – blocks human lactate dehydrogenase A. P00338. purified LDHA, NADH/diaphorase-resazurin fluorescence; hits give low values. 480,000 compounds, 0.15% hits. activity change, % (values are at about 110 or 230 µM); in the data active = activity change below about -30%; inconclusive = mostly about -25% to -30%;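 also: plate controls were DMSO wells for no effect and wells without enzyme for full effect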
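Human LDH5 (2 nM) was incubated with 0.06 mM NADH and 0.2 mM pyruvate for 5 min at room temperature in Tris pH 7.4. Remaining NADH was coupled through diaphorase/resazurin, and resorufin fluorescence was read at 0 and 20 min.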
VP16 counter – inhibits Gal4-VP16 luciferase reporter, ROR gamma counter-screen; Drosophila S2 Gal4-VP16 UAS-luciferase, luminescence, 20 h; Potency, µM (titrated, usually from 53.6 µM), without a hit: at the highest dose activity, negative = inhibition, hits mostly inhibitors; 310,000 compounds, 3.5% hits; AID 2546;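 also: Gal4-VP16 expression switched on by copper sulfate through the metallothionein promoter; potency is read from the fitted curve at half-maximal effect; nearly all actives have a fitted effect of over 50% in size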
DT40 TDP1 CPT – DT40-hTDP1 cell growth loss with CPT; chicken DT40 Tdp1-/-;hTDP1 cells + 20 nM CPT, ATP luminescence, 48 h; Potency, µM (highest dose often 46.2 µM), for inactives: at the highest dose activity change, negative = growth inhibition, hits mostly inhibitors; 420,000 compounds, 12% hits; also: potency is read from the fitted curve at half-maximal effect; nearly all actives have a fitted effect of over 55% in size
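Cell growth measured by CellTiter-Glo luminescence after a minimum 48 h, 37 C compound exposure with 20 nM CPT in Tdp1-knockout DT40 cells stably expressing hTDP1, seeded 400/well; qHTS titration format.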
RORgamma inh – ROR gamma (mouse) transcription inhibition. Potency, µM (top dose mostly 53.6 µM), for the others: at the highest dose activity change, negative = inhibition, hits mostly inhibitors. 310,000 compounds, 5.4% hits. Drosophila S2 Gal4-RORgamma UAS-luciferase reporter, 20 h. P51450; also: potency is read from the fitted curve at half-maximal effect; nearly all actives have a fitted effect of over 60% in size
Target sequence (P51450 whole entry, looked up, the tested form may be a part): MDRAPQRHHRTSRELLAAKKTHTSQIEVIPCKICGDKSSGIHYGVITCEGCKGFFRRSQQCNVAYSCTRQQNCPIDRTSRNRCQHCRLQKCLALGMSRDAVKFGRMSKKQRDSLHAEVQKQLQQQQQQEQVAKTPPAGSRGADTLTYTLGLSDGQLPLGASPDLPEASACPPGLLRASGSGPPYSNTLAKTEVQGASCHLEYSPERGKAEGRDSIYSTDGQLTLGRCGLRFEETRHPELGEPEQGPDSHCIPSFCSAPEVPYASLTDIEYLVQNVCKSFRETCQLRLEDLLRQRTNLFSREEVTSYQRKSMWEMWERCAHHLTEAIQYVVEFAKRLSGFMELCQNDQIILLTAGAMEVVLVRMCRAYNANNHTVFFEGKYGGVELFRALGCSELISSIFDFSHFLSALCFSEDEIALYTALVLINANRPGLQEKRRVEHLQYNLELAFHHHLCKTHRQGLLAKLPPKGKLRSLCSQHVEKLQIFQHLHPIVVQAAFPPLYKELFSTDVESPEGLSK
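In this cell-based reporter format, copper sulfate (700 uM final) drives Gal4–ROR gamma fusion expression from a metallothionein promoter in Drosophila Schneider cells; compounds preincubated 1 hr, reporter read after 20 hr at ambient temperature.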
IL-1B inflam inh – inhibitors of inflammasome signaling (IL-1 beta secretion). THP-1 LPS/ATP IL-1B secretion, AlphaLISA, 16 h; hits give low values. AID 743279. 360,000 compounds, 4.7% hits. activity change, % at 57.5 µM; in the data active = activity change below about -50%; inconclusive = mostly about -30% to -49%
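Secreted IL-1B measured by AlphaLISA bead assay after 16 h compound exposure of THP-1 cells; compounds (final up to 57.5 uM) added 1 h before LPS (250 ng/mL) and ATP (1.25 mM) stimulation; lower signal means less secretion.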
Active calls of the source: *; ? = inconclusive; nt = no result shown; ! = a repeat was not active; [ ] = dose if it differs, or a comment. This is a sample that favours compounds with a hit; in the whole collection about 18% have one here. Unless noted, calls follow the shape of the dose curve; as a rule, active = well fitted curve in the direction sought with a large enough effect; inconclusive = small, poorly fitted or top-dose-only effect, or another doubt; inactive = no such curve, though single readings can be large; an effect the other way counts as inactive or inconclusive. Unless noted, % is scaled to controls: 0 for no effect and ±100 for the full control effect.

SMILES	TDP1 cell noCPT	LDHA block	VP16 counter	DT40 TDP1 CPT	RORgamma inh	IL-1B inflam inh
O=C(NNC1=NCCC1)c1cccc(S(=O)(=O)N2CCOCC2)c1	11%	5	?	-5%	?	6
CCOC(=O)N1CCc2c(sc(NC(=O)CCS(=O)(=O)c3ccccc3)c2C(N)=O)C1	?	2	-24%	?	1%	-10
COc1ccc(C(O)c2nccn2Cc2ccccc2)cc1 (stereo unspecified)	-14%	-11	0%	-29%	-24%	-10
Cc1cc(C)cc(OCC(=O)OC/C(O)=C(\C#N)c2nc3ccccc3[nH]2)c1	21µM*	4	16µM*	?	13µM*	-98*
CC(C)OC(=O)c1cccnc1SCC(=O)N(C)c1ccccc1	-9%	-1	-2%	-4%	37%	-7
O=C(Nc1sc2c(c1C(=O)O)CCCCC2)c1ccco1	?	-42*!	?	?	-41%	23
CN(C)c1ccc(-c2noc(C3CC(=O)N(c4ccc5c(c4)OCCO5)C3)n2)cc1 (stereo unspecified)	2.9µM*	0	nt	4.6µM*	nt	nt
CCN(CC)CCCNc1cc(C)nc2cc(-c3cccs3)nn12	-4%	-3	?	18%	11µM*	-101*
Cc1ccc(C)c(Nc2nn3c(=O)c4ccc(C(=O)NCCc5ccccc5)cc4nc3s2)c1	8.2µM*	-5	nt	3.7µM*	nt	nt
COc1ccc(CCNC(=O)c2nc(SCc3ccccc3F)ncc2Cl)cc1OC	23µM*	-1	nt	18µM*	nt	nt
O=C1NC[C@H](Cc2ccc(O)cc2)N(CCc2cccc(F)c2)C1=O	-17%	7	nt	-10%	nt	-19
CCc1ccc(N(C(C)=O)c2nc(CCl)cs2)cc1	10µM*	-9	-3%	-10%	10%	-23
CCC1=NN(C(=O)CCc2ccccc2)C(O)(C(F)(F)F)C1 (stereo unspecified)	-16%	-12	?	1%	13µM*	0
CCCC(C(=O)NCc1ccc(OC)c(OC)c1)c1ccccc1 (stereo unspecified)	nt	-18	nt	nt	nt	nt
N=C(N)c1ccc(COC2CCCCC2)cc1	nt	6	nt	nt	nt	nt
COCCN(C)Cc1nc(C(c2ccccc2)c2ccccc2)no1	0%	-1	nt	-21%	nt	26
Cc1ccc2nc(-c3cccc(Br)c3)c(Cc3cccc(Cl)c3)n2c1	18µM*	-6	nt	?	nt	-2
CC1=C(C#N)C(c2ccoc2)C(C(=O)OCc2ccccc2)=C(N)S1 (stereo unspecified)	26µM*	3	-13%	-26%	14%	-13
COCCCNC(=O)/C(C#N)=C/c1c(N2CCN(C)CC2)nc2ccccn2c1=O	-29%	-1	3%	3%	-7%	4
Cc1cc(C)c(NC(=O)C2CCN(c3nc4ccccc4n4cccc34)CC2)c(C)c1	?	1	nt	-107%	nt	nt
CC1CCN(S(=O)(=O)c2ccc3c(c2)N(CC(=O)Nc2ccc(F)c(Cl)c2)C(=O)CO3)CC1	15µM*	-1	nt	23µM*	nt	nt
CCC(CO)Nc1ccn2nc(-c3cccc(Cl)c3)cc2n1 (stereo unspecified)	23µM*	5	nt	23µM*	nt	-4
O=C(Cc1coc2cc3c(cc12)CCC3)NC1CCCCC1	nt	-5	nt	nt	nt	nt
CCCCNc1c(-c2ccc(SC(C)CC)c(OC)c2)nc2ccc(Cl)cn12 (stereo unspecified)	21µM*	6	nt	26µM*	nt	-68*
COc1cc(C(=O)N2CCN(c3nccs3)CC2)cc(Cl)c1OC	nt	10	nt	nt	nt	nt
COc1ccc(Cl)cc1Nc1nc(N)c2ccccc2n1	?	-5	-6%	?	-4%[1.91 µM]	-89*
O=S1(=O)c2cccc3cccc(c23)N1CCCN1CCN(c2ccc(F)cc2)CC1	21µM*	nt	3%	?	14%	nt
Cc1ccnc(NC(=O)C2CCCN(c3ncnc4c3nc3n4CCCCC3)C2)c1 (stereo unspecified)	?	-6	-1%	-10%	18%	24
Fc1ccc(Nc2nc(Nc3ccc(F)cc3)nc(N3CCOCC3)n2)cc1	?	-1	nt	?	nt	nt
